Results taken from PubChem BioAssay (NCATS).
Where “and” joins values, the source holds several entries; their conditions need not be identical. Equal values may be shown once. Inconclusive results are not listed. A structure can be active in one record and inactive in another. Calls of active or inactive are those of the source. Unless noted, the call rests on the fitted dose curve; in most records, active means well fitted curve in the direction sought with a large enough effect; inconclusive means small, poorly fitted or top-dose-only effect, or another doubt; inactive means no such curve, though single readings can be large; an effect the other way counts as inactive or inconclusive.

What was measured:
[1] = Stat Signaling Pathway (AID 446; active means well fitted curve in either direction with a large enough effect, not every such curve was filed as active;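 further: ME-180 cervical cancer cells given 40 pM IL-6 alongside compound; SIE-controlled beta-lactamase reporter measured as 460/530 nm FRET emission ratio; on the % scale 0 is the no-effect control and ±100 the full control effect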)
In short: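 IL-6/STAT signaling read in ME-180 cells via an SIE beta-lactamase reporter. Stimulus was 40 pM IL-6 (its AC50) for 5 hrs, so both activation and inhibition register.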

[2] = biological target: Glucocorticoid receptor (Homo sapiens) (UniProt P04150); assay: GR-GFP Redistribution (AID 450;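 active means compounds whose dose series gives a full or clear partial fitted curve of increased nuclear translocation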; further: potency means the concentration at half of the fitted maximal effect); conditions: U2OS GR-GFP nuclear translocation, laser cytometry, 2 h
Glucocorticoid receptor (Homo sapiens), sequence (P04150 whole entry, looked up, the tested form may be a part): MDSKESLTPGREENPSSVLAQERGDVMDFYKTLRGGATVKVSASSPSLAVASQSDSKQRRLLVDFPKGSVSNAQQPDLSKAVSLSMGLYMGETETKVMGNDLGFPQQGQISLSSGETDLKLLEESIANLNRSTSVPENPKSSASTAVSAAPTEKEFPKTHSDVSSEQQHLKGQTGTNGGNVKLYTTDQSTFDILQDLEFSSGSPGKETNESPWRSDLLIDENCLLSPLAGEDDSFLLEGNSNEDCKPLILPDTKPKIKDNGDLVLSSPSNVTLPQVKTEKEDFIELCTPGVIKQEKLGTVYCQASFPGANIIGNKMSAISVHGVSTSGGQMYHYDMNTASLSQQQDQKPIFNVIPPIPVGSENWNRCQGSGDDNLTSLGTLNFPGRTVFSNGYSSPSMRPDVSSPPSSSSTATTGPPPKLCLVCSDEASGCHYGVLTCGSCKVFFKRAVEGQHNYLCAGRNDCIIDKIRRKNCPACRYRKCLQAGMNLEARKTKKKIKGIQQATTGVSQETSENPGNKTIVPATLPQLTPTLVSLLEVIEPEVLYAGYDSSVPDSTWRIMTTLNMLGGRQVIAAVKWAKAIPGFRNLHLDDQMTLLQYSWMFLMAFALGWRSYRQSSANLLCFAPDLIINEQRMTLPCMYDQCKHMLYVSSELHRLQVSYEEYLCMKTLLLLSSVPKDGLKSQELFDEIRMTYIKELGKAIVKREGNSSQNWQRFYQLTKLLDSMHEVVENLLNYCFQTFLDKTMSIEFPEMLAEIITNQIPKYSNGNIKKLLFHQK

[3] = biological target: Glucocorticoid receptor (Homo sapiens) (UniProt P04150); assay: GR-EFC Redistribution (AID 451; calls by dose curve; further: potency means the concentration at half of the fitted maximal effect); conditions: CHO-K1 GR-EFC translocation, beta-gal luminescence, 2 h
In short: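 Translocation of GR-ED fusion to nuclear EA restores b-gal, read by luminescence after 1 h room-temperature detection. Engineered CHO-K1 biosensor cells, 1,000/well, exposed 2 h at 37 C to titrations up to 46 uM final.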

[4] = biological target: Mitogen-activated protein kinase 10 (Mus musculus) (UniProt Q61831); assay: JNK3 AlphaScreen Assay (AID 530; active means well fitted curve in either direction with a large enough effect, not every such curve was filed as active;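 further: kinase came from lysate of stimulated human HepG2 cells; signal reports phosphorylation of biotinylated GST-cJun 1-79 at Ser73 with 10 µM ATP; on the % scale 0 is the no-effect control and ±100 the full control effect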)
In short: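 Room-temperature AlphaScreen kinase assay; pre-activated HepG2 lysate as JNK3 source, biotin-GST-cJun(1-79) substrate, 10 uM ATP, compound 15 min preincubation.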

[5] = biological target: 3',5'-cyclic-AMP phosphodiesterase 4B (Homo sapiens) (UniProt Q07343); assay: qHTS Assay for Inhibitors of PDE-IV (AID 607; active means well fitted activation curve with a large enough effect in the main read-out, with a control signal flat, not every such curve was filed as active; further: % of control where 0% means no effect)
3',5'-cyclic-AMP phosphodiesterase 4B (Homo sapiens), sequence (Q07343 whole entry, looked up): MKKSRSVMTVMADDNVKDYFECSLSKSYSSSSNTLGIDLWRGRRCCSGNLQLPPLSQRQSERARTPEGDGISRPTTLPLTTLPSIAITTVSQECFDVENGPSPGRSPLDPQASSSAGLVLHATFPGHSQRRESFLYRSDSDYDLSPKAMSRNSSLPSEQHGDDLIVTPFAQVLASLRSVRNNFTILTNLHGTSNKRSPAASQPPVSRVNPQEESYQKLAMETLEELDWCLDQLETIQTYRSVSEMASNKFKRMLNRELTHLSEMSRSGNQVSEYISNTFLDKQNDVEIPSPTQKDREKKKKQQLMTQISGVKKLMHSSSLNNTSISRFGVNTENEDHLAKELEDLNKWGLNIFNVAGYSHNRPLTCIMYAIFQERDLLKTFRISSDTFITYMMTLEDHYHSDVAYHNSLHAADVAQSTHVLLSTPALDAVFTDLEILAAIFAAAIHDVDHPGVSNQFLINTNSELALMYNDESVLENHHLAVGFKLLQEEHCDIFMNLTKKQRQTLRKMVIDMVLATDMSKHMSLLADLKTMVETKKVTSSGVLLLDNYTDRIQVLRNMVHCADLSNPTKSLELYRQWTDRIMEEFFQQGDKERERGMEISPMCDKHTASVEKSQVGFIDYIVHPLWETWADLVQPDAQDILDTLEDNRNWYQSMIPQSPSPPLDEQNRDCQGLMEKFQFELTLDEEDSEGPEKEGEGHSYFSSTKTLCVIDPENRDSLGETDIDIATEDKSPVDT
In short: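 Live HEK293 cells with a modified cyclic nucleotide-gated (CNG) channel report intracellular cAMP via membrane-potential dye fluorescence (ex 535/em 590 nm). Endogenous PDE-IV was targeted. Compounds were tested at up to 22.9 uM final; RO 20-1724 100 uM served as control.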

[6] = biological target: Cytochrome P450 2C9 (Homo sapiens) (UniProt P11712); assay: qHTS Assay for Inhibitors and Substrates of Cytochrome P450 2C9 (AID 883); further: on the % scale 0 is the no-effect control and ±100 the full control effect; nearly all actives have a fitted effect of over 60% in size
Cytochrome P450 2C9 (Homo sapiens), sequence (P11712 whole entry, looked up): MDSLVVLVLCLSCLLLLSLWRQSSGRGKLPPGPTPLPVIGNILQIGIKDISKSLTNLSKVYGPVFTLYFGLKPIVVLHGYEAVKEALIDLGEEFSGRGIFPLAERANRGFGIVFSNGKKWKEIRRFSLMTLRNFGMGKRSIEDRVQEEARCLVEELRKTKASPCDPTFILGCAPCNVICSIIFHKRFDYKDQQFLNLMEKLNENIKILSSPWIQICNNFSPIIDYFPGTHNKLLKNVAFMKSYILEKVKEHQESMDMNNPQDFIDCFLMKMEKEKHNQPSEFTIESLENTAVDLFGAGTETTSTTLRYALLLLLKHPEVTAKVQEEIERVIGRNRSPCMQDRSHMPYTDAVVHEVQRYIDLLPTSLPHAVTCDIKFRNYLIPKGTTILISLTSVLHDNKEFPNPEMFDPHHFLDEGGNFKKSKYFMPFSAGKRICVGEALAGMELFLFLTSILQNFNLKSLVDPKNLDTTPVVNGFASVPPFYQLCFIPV
In short: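 Luminescent read-out of deoxyluciferin hydroxylation, normalized to 57uM sulphaphenazole (AC100). Reaction: 10nM enzyme, 100uM Luciferin-H (equal to KM), 25mM KPO4, 10 min compound preincubation, then 60 min with NADPH regeneration, both at 37C.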

[7] = biological target: Cytochrome P450 2D6 (Homo sapiens) (UniProt P10635); assay: qHTS Assay for Inhibitors and Substrates of Cytochrome P450 2D6 (AID 891); further: nearly all actives have a fitted effect of over 60% in size; further: potency means the concentration at half of the fitted maximal effect
Cytochrome P450 2D6 (Homo sapiens), sequence (P10635 whole entry, looked up): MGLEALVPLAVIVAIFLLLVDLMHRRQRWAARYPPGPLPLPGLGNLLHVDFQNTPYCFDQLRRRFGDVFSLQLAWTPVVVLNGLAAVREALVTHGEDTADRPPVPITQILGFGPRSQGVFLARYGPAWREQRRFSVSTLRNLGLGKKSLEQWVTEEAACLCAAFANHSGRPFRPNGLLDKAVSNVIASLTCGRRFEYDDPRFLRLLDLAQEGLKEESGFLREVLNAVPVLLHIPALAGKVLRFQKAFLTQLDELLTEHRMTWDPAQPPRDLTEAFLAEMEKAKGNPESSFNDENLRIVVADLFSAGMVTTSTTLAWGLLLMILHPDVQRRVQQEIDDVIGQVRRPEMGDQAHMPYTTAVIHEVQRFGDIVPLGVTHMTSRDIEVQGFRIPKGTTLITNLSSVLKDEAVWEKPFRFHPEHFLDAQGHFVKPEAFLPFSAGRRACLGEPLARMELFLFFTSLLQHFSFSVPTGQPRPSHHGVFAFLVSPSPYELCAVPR
In short: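 Human CYP2D6 (5 nM) with 30 uM Luciferin-ME EGE (at Km) in 100 mM KPO4, compound preincubated 10 min, then NADPH regeneration system for 60 min at room temperature. Luciferin read by luminescence; normalized to 1.43 uM quinidine.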

[8] = Cell Viability - BJ (AID 421; calls by dose curve;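 further: potency means the concentration at half of the fitted maximal effect; cells exposed to compound for 40 hours at 37 °C before readout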); conditions: BJ fibroblast viability, qHTS
In short: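 Quantitative HTS: ATP depletion in BJ cells after 40 hr compound exposure in complete culture medium, detected with CellTiter-Glo; AC50 from standard Hill fits.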

[9] = Cell Viability - Jurkat (AID 426;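 active means dose-dependent loss of cell ATP signal giving a full or clear fitted curve, ranked by lower potency value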;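 further: potency means the concentration at half of the fitted maximal effect; cells exposed to compound for 40 hours at 37 °C before ATP read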); conditions: qHTS
In short: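 Seed 5000 Jurkat E6-1 cells/well; add compound; incubate 40 hr at 37 °C; add CellTiter-Glo; wait 20 min at room temperature; read luminescence. Fit concentration-response with Hill equation for AC50.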

[10] = Cell Viability - N2a (AID 540); conditions: N2a mouse neuroblastoma cell viability; activity change, negative = cytotoxicity: at 92.2 µM (top of the series);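 further: cells exposed to compound for 40 h at 37 °C; nearly all actives have a fitted effect of over 45% in size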; further: potency means the concentration at half of the fitted maximal effect;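 on activity change, negative = cytotoxicity: plate controls were DMSO alone for no effect and tamoxifen control for full effect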
In short: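 First, 1500 N2a cells per well incubate 5 hr at 37 °C; next, compounds are added and incubated 40 hr at 37 °C; finally CellTiter-Glo is added and luminescence read after 20 min, with AC50 derived by Hill modeling.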

[11] = Cell Viability - Renal Proximal Tubule (AID 545); conditions: renal proximal tubule cells viability; activity change, negative = cytotoxicity: at 91.7 µM (top of the series) unless noted;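 further: cells exposed to compound for 40 hours; nearly all actives have a fitted effect of over 40% in size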; further: potency means the concentration at half of the fitted maximal effect;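 on activity change, negative = cytotoxicity: 0% = DMSO only and -100% = 100 µM tamoxifen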
In short: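 Primary rat renal proximal tubule cells (1000/well) were treated with compounds for 40 hr at 37 °C in complete medium. Intracellular ATP was measured by CellTiter-Glo luminescence, and AC50 values came from Hill-equation fits of concentration-response data.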

[12] = Cell Viability - Mesenchymal (AID 546); conditions: mesenchymal cells viability, qHTS; activity change, negative = cytotoxicity: at 91.7 µM (top of the series);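 further: cells exposed to compound for 40 hours before reading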; further: potency means the concentration at half of the fitted maximal effect;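 on activity change, negative = cytotoxicity: 0% = DMSO only and -100% = 100 µM tamoxifen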
In short: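 AC50 values reflect the drop in intracellular ATP in a human kidney mesenchymal line derived from normal glomeruli. Treatment lasts 40 hr at 37 °C in complete medium, and the signal comes from CellTiter-Glo luminescence.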

[13] = Cellular Toxicity (caspase-3) HepG2 (AID 654);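 further: cells exposed to compound for 16 hours before reading; 0% = DMSO alone and 100% = caspase signal from 100 µM tamoxifen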
In short: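 qHTS, HepG2, 1500 cells/well, complete medium; cpd 16 h 37 °C; Caspase-Glo 3/7, 20 min RT; lum. Norm: DMSO vs 100 uM tamoxifen; AC50 Hill fit.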

[14] = MultiTox-Fluor Cytotoxicity Assay - LYMP1-003 - Live Cells (AID 962);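 further: cells exposed to compound for 16 hours at 37 °C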; further: potency means the concentration at half of the fitted maximal effect
In short: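 Cells plated at 2500 per well and incubated 5 hr; compounds added and incubated 16 hr at 37 C; MultiTox-Fluor reagent added for 60 min at room temperature; fluorescence of liberated AFC measured at 405/510 nm.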

[15] = qHTS assay for environmental chemicals that activate the Aryl hydrocarbon Receptor (AhR) signaling pathway (AID 651777); conditions: 1A2-DRE human hepatoma cells, luciferase, 24 h; activation: active compounds read high; further: % of control where 0% means no effect; nearly all actives have a fitted effect of over 15% in size
In short: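 Concentration–response screening used 1,200 1A2-DRE cells per well, 24 hr compound exposure (37 C, 5% CO2), and One-Glo luminescence as the AhR-driven CYP1A2 reporter signal.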

[16] = qHTS assay for small molecule agonists of the antioxidant response element (ARE) signaling pathway measured by Nrf2-dependant transcriptional activity - cell viability counter screen (AID 720653; active means well fitted curve in the direction sought with a large enough effect in the repeat runs; an effect the other way counts as inactive or inconclusive; further: potency means the concentration at half of the fitted maximal effect; on max response: on the % scale 0 is the no-effect control and ±100 the full control effect); conditions: ARE-bla HepG2 viability, CellTiter-Glo ATP luminescence, 16 h; max response: active compounds read low
In short: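 Cytotoxicity counter screen: intracellular ATP quantified by CellTiter-Glo luminescence in the same ARE-bla HepG2 plates, after 16 h compound exposure and a 2 h beta-lactamase substrate step.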

[17] = Cell Viability - MRC5 (AID 434; calls by dose curve;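 further: potency means the concentration at half of the fitted maximal effect; cells exposed to compound for 40 hours at 37 °C; potency reflects cytotoxicity seen as loss of intracellular ATP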); conditions: MRC5 lung fibroblast viability, qHTS
In short: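 qHTS cytotoxicity in human lung fibroblast MRC5 cells; 40 hr treatment, 37 °C; cellular ATP by luciferase luminescence; DMSO = 0%, 100 uM tamoxifen = 100% inhibition; Hill-fit AC50.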

[18] = Cellular Toxicity (caspase-3) Renal Proximal Tubule (AID 667); conditions: renal proximal tubule cells; at 91.7 µM (top of the series) unless noted;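 further: cells exposed to compound for 16 hours at 37 °C before detection; 0% = DMSO basal and 100% = 10 µM staurosporine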
In short: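 Primary rat proximal tubule cells, 1000/well, 5 h plating at 37 °C, then compound 16 h at 37 °C. Caspase-Glo 3/7 reagent, 1 h RT, luminescence. Normalized to DMSO (basal) and 10 uM staurosporine (100%); Hill-fit AC50.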

[19] = MultiTox-Fluor Cytotoxicity Assay - LYMP1-002 - Live Cells (AID 955);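 further: cells exposed to compound for 16 hours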; further: potency means the concentration at half of the fitted maximal effect
In short: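 Cytotoxicity in the human lymphoblastoid line LYMP1-002 is measured as loss of live-cell protease activity after 16 h treatment in complete culture medium. AC50 is derived from Hill-equation fits of qHTS concentration-response data.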

CCCN1CCC[C@H](c2cccc(C#N)c2)C1
inactive: outcome [1] | Potency [2] > 46 µM | Potency [3] > 46 µM | outcome [4] | outcome [5]

C=C1C/C(=C\C)C(=O)O[C@@H]2CCN3CC=C(COC(=O)[C@]1(C)O)[C@H]23
inactive: Potency [2] > 46 µM | Potency [3] > 46 µM | outcome [4] | outcome [5] | Potency [6] | Potency [7]

COc1cc2c(cc1O)-c1c(O)c(OC)cc3c1[C@H](C2)N(C)CC3
inactive: Potency [2] > 46 µM | Potency [3] > 46 µM | outcome [4]
active: Potency [7] 2.51 µM

COc1ccc2[nH]c3c(c2c1)CCN=C3C
active: Potency [7] 0.631 µM
inactive: outcome [1] | Potency [2] > 20.6 µM | Potency [3] > 20.6 µM | outcome [5]

CC(C)CC(C)Nc1ccc(Nc2ccccc2)cc1 (configuration not stated)
inactive: Potency [8] > 92 µM | Potency [12] | outcome [13] | activation [15] 10.8% | max response [16] -3.35%
active: Potency [9] 64.1 µM | activity change, negative = cytotoxicity [10] -118% | activity change, negative = cytotoxicity [11] -106% | Potency [14] 50.1 µM

O=C(O)C1C(C(=O)O)C2(Cl)C(Cl)=C(Cl)C1(Cl)C2(Cl)Cl (configuration not stated)
inactive: Potency [8] > 92 µM | Potency [9] > 92 µM | Potency [17] > 92 µM | outcome [4] | activity change, negative = cytotoxicity [10] 14.3% | Potency [11] | Potency [12] | outcome [13] | caspase-3 activation [18] -21% [at 91.7 µM, primary cells freshly taken from rat, solvent-only wells 0%, staurosporine 100%] | Potency [19] | Potency [14] | activation [15] 0.623% | max response [16] 5.57%

COC(=O)C1(C)C=C2C(=C(C)C(=O)C2C)CN1 (configuration not stated)
inactive: outcome [4] | outcome [5]

OC(c1ccc(Cl)cc1)(c1ccc(Cl)cc1)C(Cl)(Cl)Cl
active: activity change, negative = cytotoxicity [10] -118%
inactive: Potency [8] > 92 µM | Potency [17] > 92 µM | Potency [11] | Potency [12] | outcome [13] | caspase-3 activation [18] 1.02% | Potency [19] | Potency [14] | max response [16] -1.65%

CN(CCc1ccc(Cl)c(Cl)c1)[C@H]1CCCC[C@H]1N1CCCC1
inactive: Potency [3] > 46 µM | outcome [4]
active: Potency [7] 0.0063 µM

Cc1ccc(O)cc1C
inactive: Potency [8] > 92 µM | Potency [9] > 92 µM | Potency [17] > 92 µM | activation [15] 0.215% | max response [16] -2.94%

C[C@H]1CC[C@]2(NC1)O[C@@H]1C[C@@H]3[C@@H]4CC=C5C[C@H](O)CC[C@@]5(C)[C@H]4CC[C@@]3(C)[C@H]1[C@@H]2C
inactive: Potency [2] > 46 µM | Potency [3] > 46 µM | outcome [4] | Potency [6] | Potency [7]

Clc1ccc(C(c2ccc(Cl)cc2)C(Cl)Cl)cc1
inactive: Potency [12] | outcome [13] | Potency [19] | Potency [14] | activation [15] 0.923% and 0.102% | max response [16] -1.77% and -12.4%
active: Potency [8] 55 µM | Potency [17] 45.4 µM | activity change, negative = cytotoxicity [10] -102% | activity change, negative = cytotoxicity [11] -88.1% | caspase-3 activation [18] 152%

C#CCO
inactive: Potency [8] > 92 µM | Potency [9] > 92 µM | Potency [17] > 92 µM | outcome [4] | activity change, negative = cytotoxicity [10] -2.19% | Potency [11] | Potency [12] | outcome [13] | caspase-3 activation [18] -11.4% [at 91.7 µM, primary cells freshly taken from rat, solvent-only wells 0%, staurosporine 100%] | Potency [19] | Potency [14] | activation [15] 1.07% | max response [16] -2.39%

CCCc1cc2c(n1CCO)C(C)C1CN(C(=O)c3ccccc3)C(C)(C(=O)OC)C21 (configuration not stated)
inactive: outcome [4] | outcome [5]

O=C1C2(Cl)C3(Cl)C4(Cl)C(Cl)(Cl)C5(Cl)C3(Cl)C1(Cl)C5(Cl)C24Cl (configuration not stated)
active: Potency [8] 26.8 µM and 61.3 µM | Potency [9] 32.8 µM and 53.4 µM | Potency [17] 39.7 µM and 48.6 µM | Potency [10] 31.6 µM and 39.8 µM | Potency [11] 31.6 µM | activity change, negative = cytotoxicity [11] -88.2% | Potency [12] 31.6 µM | activity change, negative = cytotoxicity [12] -92.3% | Potency [19] 31.6 µM | Potency [14] 39.8 µM and 50.1 µM | Potency [16] 50.1 µM
inactive: outcome [4] | caspase-3 activation [18] -3.9% | activation [15] 0.0088% and 4.7% | max response [16] 5.47%

Oc1c(Cl)cc(Cl)cc1Cl
inactive: Potency [8] > 92 µM | Potency [17] > 92 µM | activation [15] 0.15% and 1.58% | max response [16] -6.96% and -8.43%

CCN(CC)c1ncnc2c1ncn2[C@@H]1O[C@@H](COP(=O)(O)OP(=O)(O)C(Br)(Br)P(=O)(O)O)[C@H](O)[C@H]1O
inactive: Potency [2] > 46 µM | Potency [3] > 46 µM | outcome [4] | outcome [5]
active: Potency [7] 0.631 µM
